# Reference: PubChem BioAssay (EPA / NIEHS)
# Calls of active or inactive are those of the source. How the source made its calls: active means hit-call score of the fitted dose curve at least 0.9, where 1 is the maximum; inactive means score below 0.9.
# Tests used:
# [1] = ATG_GRE_CIS: Attagene CIS-FACTORIAL HepG2 Assay for human Glucocorticoid Response Elements (GRE) (AID 2282947); conditions: HepG2 GRE cis-reporter, Attagene multiplex mRNA; actives raise or lower the signal
# Method in brief: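 Fluorescence intensity of reporter-specific cDNA fragments, separated by capillary electrophoresis, provides the signal. Constructs carry cis-regulating promoters in transiently transfected HepG2 liver cells; 24 h incubation; fitting is bidirectional against DMSO.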
# [2] = ATG_ISRE_CIS: Attagene CIS-FACTORIAL HepG2 Assay for human Interferon Regulatory Factor 1 (IRF1) binding to an Interferon-Stimulated Response Element (ISRE) (AID 2282948); conditions: HepG2 ISRE cis-reporter (Attagene), mRNA transcription readout; actives raise or lower the signal
# Method in brief: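 Read-out: fluorescent RT-PCR products resolved by capillary electrophoresis, reporting endogenous transcription factor activity via ISRE-driven reporter mRNA in transfected HepG2 cells dosed for 24 h; gain or loss fitted relative to DMSO.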
# [3] = ATG_M_32_CIS: Attagene CIS-FACTORIAL HepG2 Assay for M32 Transcription Factor (Internal Marker) (AID 2282949); conditions: HepG2 Attagene cis-factorial M32 reporter, mRNA; actives raise or lower the signal;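 further: background control marker of the multiplexed CIS panel rather than a real target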
# Method in brief: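 HepG2 human liver cells transiently transfected with cis-promoter-driven multiple reporter transcription units, dosed 24 h. Reporter mRNA quantified by RT-PCR, FAM-labelled primer extension, HpaI digest and capillary electrophoresis; bidirectional fit versus DMSO baseline.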
# [4] = ATG_M_06_CIS: Attagene CIS-FACTORIAL HepG2 Assay for M06 Transcription Factor (Internal Marker) (AID 2282950); conditions: HepG2 Attagene CIS-FACTORIAL M06 internal marker reporter; actives raise or lower the signal
# Method in brief: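 Serves as a background control readout. Transfected HepG2 exposed to compounds for 24 h, then reporter transcripts quantified by fluorescent RT-PCR and capillary electrophoresis. Both directions fitted against DMSO baseline.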
# [5] = target: Hepatocyte nuclear factor 6 (Homo sapiens) (UniProt Q9UBC0); experiment: ATG_HNF6_CIS: Attagene CIS-FACTORIAL HepG2 Assay for human Hepatocyte Nuclear Factor 6 (HNF6) (AID 2282952); conditions: HepG2 Attagene cis-factorial HNF6 reporter transcription; actives raise or lower the signal
# Sequence of Hepatocyte nuclear factor 6 (Homo sapiens) (Q9UBC0 whole entry, looked up): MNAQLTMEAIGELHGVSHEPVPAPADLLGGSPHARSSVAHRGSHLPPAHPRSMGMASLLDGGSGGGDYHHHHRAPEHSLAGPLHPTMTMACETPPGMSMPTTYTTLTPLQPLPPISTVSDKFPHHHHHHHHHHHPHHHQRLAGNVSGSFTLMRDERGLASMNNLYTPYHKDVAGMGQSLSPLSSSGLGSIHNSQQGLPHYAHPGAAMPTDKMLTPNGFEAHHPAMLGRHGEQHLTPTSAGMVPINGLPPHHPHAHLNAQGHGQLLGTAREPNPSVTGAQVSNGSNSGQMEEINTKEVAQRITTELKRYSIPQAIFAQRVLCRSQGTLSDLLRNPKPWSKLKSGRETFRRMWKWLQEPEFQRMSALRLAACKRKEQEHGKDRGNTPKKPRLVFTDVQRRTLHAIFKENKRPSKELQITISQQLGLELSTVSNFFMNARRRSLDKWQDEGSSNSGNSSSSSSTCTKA
# Method in brief: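 Activity values derive from bidirectional fitting against DMSO of reporter mRNA levels, measured by capillary electrophoresis of labelled RT-PCR products from HepG2 cells exposed 24 h.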
# [6] = target: Heat shock factor protein 1 (Homo sapiens) (UniProt Q00613); experiment: ATG_HSE_CIS: Attagene CIS-FACTORIAL HepG2 Assay for human Heat Shock Transcription Factor 1 (HSE) (AID 2282953); conditions: HepG2 HSE cis-reporter, Attagene RNA transcription; actives raise or lower the signal
# Sequence of Heat shock factor protein 1 (Homo sapiens) (Q00613 whole entry, looked up): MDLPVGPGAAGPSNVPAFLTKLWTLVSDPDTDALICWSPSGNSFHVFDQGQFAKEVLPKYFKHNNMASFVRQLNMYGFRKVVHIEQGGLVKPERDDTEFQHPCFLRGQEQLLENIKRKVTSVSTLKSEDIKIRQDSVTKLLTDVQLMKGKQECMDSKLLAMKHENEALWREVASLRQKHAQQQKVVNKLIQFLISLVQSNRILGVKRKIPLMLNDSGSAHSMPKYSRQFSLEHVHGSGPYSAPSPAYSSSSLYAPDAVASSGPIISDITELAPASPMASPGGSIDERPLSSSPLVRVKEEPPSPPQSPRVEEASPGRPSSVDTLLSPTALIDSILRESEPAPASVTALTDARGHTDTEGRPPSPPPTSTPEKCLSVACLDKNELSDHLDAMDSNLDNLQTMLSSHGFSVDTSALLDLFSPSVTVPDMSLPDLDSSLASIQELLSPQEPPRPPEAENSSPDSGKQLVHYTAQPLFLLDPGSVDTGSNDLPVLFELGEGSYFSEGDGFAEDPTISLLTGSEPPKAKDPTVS
# Method in brief: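 Endogenous transcription factor activity in transiently transfected HepG2, read as reporter mRNA by RT-PCR with fluorescent capillary electrophoresis after 24 h. Gain or loss of signal fitted versus DMSO baseline.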
# [7] = ATG_MRE_CIS: Attagene CIS-FACTORIAL HepG2 Assay for human Metal Responsive Element (MRE) (AID 2282954); conditions: HepG2 MRE cis-reporter transcription, Attagene multiplex; actives raise or lower the signal
# Method in brief: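 Measured here is mRNA induction from an MRE cis-element reporter in HepG2 after 24 h, quantified by fluorescence of labelled RT-PCR products on capillary electrophoresis; gain- and loss-of-signal fits use DMSO as baseline.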
# [8] = target: Paired box protein Pax-6 (Homo sapiens) (UniProt P26367); experiment: ATG_Pax6_CIS: Attagene CIS-FACTORIAL HepG2 Assay for human Paired Box 6 (PAX6) (AID 2282956); conditions: HepG2 CIS-FACTORIAL PAX6 reporter transcription, RNA readout; actives raise or lower the signal
# Sequence of Paired box protein Pax-6 (Homo sapiens) (P26367 whole entry, looked up): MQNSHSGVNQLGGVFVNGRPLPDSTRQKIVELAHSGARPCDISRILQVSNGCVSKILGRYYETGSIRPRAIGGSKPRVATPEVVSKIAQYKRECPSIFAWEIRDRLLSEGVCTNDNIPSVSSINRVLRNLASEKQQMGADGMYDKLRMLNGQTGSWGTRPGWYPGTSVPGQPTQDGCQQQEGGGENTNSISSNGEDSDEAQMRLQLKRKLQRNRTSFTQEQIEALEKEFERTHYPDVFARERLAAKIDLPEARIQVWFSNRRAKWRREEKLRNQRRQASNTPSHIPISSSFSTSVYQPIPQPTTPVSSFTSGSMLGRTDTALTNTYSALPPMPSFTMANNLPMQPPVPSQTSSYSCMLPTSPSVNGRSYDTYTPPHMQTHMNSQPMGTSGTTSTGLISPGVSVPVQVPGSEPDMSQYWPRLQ
# Method in brief: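 Readout: reporter transcript fluorescence after RT-PCR and capillary electrophoresis. Cells: HepG2, transiently transfected with cis-regulated MRTUs. Exposure 24 h. Gain or loss of signal fitted bidirectionally relative to DMSO.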
# [9] = ATG_PXRE_CIS: Attagene CIS-FACTORIAL HepG2 Assay for human Pregnane X Receptor Element (PXRE) (AID 2282957); conditions: HepG2 Attagene CIS-FACTORIAL PXRE reporter, mRNA; actives raise or lower the signal
# Method in brief: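 Fluorescent capillary electrophoresis of amplified reporter cDNA gave the signal, collected 24 h after dosing HepG2 cells that held transfected cis-element reporter constructs.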
# [10] = ATG_Sox_CIS: Attagene CIS-FACTORIAL HepG2 Assay for human SRY-box transcription factor (SOX) (AID 2282960); conditions: HepG2 Attagene cis-factorial SOX reporter, mRNA; actives raise or lower the signal
# Method in brief: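 Gain- or loss-of-signal endpoint, fitted bidirectionally with DMSO as negative control. Based on reporter mRNA from transfected HepG2 cells harvested 24 h post-treatment and quantified via RT-PCR and capillary electrophoresis.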
# [11] = target: Transcription factor Sp1 (Homo sapiens) (UniProt P08047); experiment: ATG_Sp1_CIS: Attagene CIS-FACTORIAL HepG2 Assay for human Specificity Protein 1 (Sp1) (AID 2282961); conditions: HepG2 Sp1 cis-reporter transcription, actives raise or lower the signal
# Sequence of Transcription factor Sp1 (Homo sapiens) (P08047 whole entry, looked up, the tested form may be a part): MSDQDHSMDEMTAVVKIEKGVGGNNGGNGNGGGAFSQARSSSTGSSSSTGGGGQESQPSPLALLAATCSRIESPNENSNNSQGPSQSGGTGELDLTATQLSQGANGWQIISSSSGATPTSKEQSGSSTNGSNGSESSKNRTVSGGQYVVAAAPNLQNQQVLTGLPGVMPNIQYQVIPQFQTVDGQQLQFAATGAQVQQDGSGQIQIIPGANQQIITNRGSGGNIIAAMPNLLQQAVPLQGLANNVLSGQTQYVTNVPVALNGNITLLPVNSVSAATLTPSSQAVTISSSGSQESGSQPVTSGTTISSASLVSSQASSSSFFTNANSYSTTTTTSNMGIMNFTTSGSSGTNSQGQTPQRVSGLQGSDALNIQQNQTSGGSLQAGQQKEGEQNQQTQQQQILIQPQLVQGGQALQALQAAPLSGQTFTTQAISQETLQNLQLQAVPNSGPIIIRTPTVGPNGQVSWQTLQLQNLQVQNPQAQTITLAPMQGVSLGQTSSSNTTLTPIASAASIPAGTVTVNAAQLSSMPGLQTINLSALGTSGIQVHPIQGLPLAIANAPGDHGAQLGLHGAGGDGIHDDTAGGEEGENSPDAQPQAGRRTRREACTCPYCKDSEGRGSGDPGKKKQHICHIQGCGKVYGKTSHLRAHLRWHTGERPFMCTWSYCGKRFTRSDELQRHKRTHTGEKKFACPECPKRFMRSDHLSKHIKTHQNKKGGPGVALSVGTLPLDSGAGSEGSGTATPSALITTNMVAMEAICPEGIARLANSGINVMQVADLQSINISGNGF
# Method in brief: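 Endpoint reflects endogenous Sp1 transcriptional activity, not an exogenous fusion protein: HepG2 cells with transfected cis-regulated reporters, 24 h dosing, RT-PCR/capillary electrophoresis mRNA read-out, DMSO-normalised bidirectional fit.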
# [12] = ATG_SREBP_CIS: Attagene CIS-FACTORIAL HepG2 Assay for human Sterol Regulatory Element Binding (SREBP) (AID 2282962); conditions: HepG2 Attagene cis-factorial SREBP reporter, mRNA; actives raise or lower the signal
# Method in brief: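 Readout: fluorescent reporter-transcript peaks resolved by capillary electrophoresis after RT-PCR. Cells were human HepG2 carrying transfected cis-promoter reporter constructs, dosed for 24 h. Gain or loss of signal was fitted against DMSO controls.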
# [13] = target: Signal transducer and activator of transcription 3 (Homo sapiens) (UniProt P40763); experiment: ATG_STAT3_CIS: Attagene CIS-FACTORIAL HepG2 Assay for human Signal Transducer and Activator of Transcription 3 (STAT3) (AID 2282963); conditions: HepG2, Attagene cis-factorial STAT3 reporter transcription; actives raise or lower the signal
# Sequence of Signal transducer and activator of transcription 3 (Homo sapiens) (P40763 whole entry, looked up, the tested form may be a part): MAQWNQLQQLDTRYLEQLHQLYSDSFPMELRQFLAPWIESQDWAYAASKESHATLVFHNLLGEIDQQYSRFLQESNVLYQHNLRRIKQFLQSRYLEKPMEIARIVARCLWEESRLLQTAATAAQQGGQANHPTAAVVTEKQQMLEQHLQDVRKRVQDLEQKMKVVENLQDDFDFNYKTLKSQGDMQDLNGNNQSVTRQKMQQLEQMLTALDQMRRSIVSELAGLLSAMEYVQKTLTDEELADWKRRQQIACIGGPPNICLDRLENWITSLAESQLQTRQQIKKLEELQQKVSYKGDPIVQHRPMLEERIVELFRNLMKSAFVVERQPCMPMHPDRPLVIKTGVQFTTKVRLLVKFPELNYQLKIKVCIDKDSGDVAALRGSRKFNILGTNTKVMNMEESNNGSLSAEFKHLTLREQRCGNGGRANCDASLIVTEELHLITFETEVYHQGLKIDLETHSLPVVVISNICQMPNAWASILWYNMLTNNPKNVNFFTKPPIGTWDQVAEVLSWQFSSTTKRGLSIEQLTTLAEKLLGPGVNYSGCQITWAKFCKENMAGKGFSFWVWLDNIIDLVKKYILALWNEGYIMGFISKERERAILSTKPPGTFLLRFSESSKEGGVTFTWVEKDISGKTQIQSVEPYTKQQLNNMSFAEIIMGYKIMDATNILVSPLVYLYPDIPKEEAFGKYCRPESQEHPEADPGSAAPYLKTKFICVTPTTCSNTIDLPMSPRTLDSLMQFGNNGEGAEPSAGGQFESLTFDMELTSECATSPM
# Method in brief: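 Fluorescence intensity of 6-FAM-labelled reporter fragments, separated by capillary electrophoresis after RT-PCR, gave the signal. Cells were HepG2 transfected with cis-element reporter units and treated 24 h; fitting was bidirectional relative to DMSO.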
# [14] = ATG_TA_CIS: Attagene CIS-FACTORIAL HepG2 Assay for human TA Basal Promoter (AID 2282964); conditions: HepG2 Attagene CIS-factorial TA basal promoter reporter; actives raise or lower the signal
# Method in brief: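 Background-control readout: TA basal promoter reporter mRNA, fitted in both directions relative to DMSO. Measured by RT-PCR and capillary electrophoresis 24 hours after treating HepG2 human liver cells transiently carrying multiplexed cis-regulated reporter constructs.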
# [15] = ATG_TCF_b_cat_CIS: Attagene CIS-FACTORIAL HepG2 Assay for human T-Cell-Factor with beta-catenin (TCF/b-cat) (AID 2282965); conditions: HepG2 TCF/beta-catenin cis-reporter transcription, actives raise or lower the signal
# Method in brief: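 HepG2 cells transiently transfected with cis-promoter-driven multiplexed reporter units; reporter mRNA measured 24 h after dosing by RT-PCR, FAM labelling, HpaI digestion and capillary electrophoresis. Bidirectional fitting relative to DMSO baseline.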
# [16] = target: Hypoxia-inducible factor 1-alpha (Homo sapiens) (UniProt Q16665); experiment: ATG_HIF1a_CIS: Attagene CIS-FACTORIAL HepG2 Assay for human Hypoxia Inducible Factor 1 (HIF1A) (AID 2282951); conditions: HepG2 Attagene cis-factorial HIF1a reporter transcription; actives raise or lower the signal
# Sequence of Hypoxia-inducible factor 1-alpha (Homo sapiens) (Q16665 whole entry, looked up): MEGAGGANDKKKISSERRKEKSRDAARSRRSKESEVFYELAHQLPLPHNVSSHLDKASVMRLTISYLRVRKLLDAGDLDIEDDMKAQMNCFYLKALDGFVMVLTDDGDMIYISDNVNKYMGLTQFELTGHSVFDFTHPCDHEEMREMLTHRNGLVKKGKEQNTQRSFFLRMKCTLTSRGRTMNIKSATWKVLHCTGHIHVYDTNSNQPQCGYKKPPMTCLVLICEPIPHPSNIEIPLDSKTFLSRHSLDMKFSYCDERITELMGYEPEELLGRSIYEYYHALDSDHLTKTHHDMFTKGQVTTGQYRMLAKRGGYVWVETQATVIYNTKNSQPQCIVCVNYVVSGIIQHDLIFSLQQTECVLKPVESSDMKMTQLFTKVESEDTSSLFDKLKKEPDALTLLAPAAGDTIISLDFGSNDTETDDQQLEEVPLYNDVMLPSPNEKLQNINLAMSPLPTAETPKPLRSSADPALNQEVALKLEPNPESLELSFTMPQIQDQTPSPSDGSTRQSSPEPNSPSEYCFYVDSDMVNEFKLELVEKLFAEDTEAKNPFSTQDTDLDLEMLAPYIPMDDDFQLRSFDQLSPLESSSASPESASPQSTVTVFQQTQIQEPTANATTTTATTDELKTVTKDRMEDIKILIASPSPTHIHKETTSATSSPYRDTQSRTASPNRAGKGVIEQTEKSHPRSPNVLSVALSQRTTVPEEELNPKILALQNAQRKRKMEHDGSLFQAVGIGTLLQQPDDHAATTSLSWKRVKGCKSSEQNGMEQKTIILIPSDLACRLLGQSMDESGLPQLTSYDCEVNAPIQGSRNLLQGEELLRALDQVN
# Method in brief: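 Dosed 24 h, transfected HepG2 cells yielded total RNA whose reporter transcripts were RT-PCR-amplified and sized by capillary electrophoresis using fluorescent labelling; DMSO defined baseline, with gain and loss of signal both fitted.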
# [17] = ATG_PBREM_CIS: Attagene CIS-FACTORIAL HepG2 Assay for human Phenobarbital-responsive Enhancer Module (PBREM) (AID 2282955); conditions: HepG2 PBREM cis-reporter, Attagene multiplexed transcription; actives raise or lower the signal
# Method in brief: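 Transfected liver-derived HepG2 cells exposed 24 h; PBREM reporter transcript quantified via RT-PCR and capillary electrophoresis, with activity in either direction referenced to DMSO.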
# [18] = ATG_RORE_CIS: Attagene CIS-FACTORIAL HepG2 Assay for human RAR-related Orphan Receptor Element (RORE) (AID 2282959); conditions: HepG2 Attagene cis-factorial RORE reporter, mRNA; actives raise or lower the signal
# Method in brief: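 Transiently transfected HepG2 reporter cells were treated 24 h. Reporter transcripts were detected by RT-PCR and capillary electrophoresis, with bidirectional fitting against DMSO.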
# [19] = ATG_PPRE_CIS: Attagene CIS-FACTORIAL HepG2 Assay for human Peroxisome Proliferator-activated Response Element (PPRE) (AID 2282958); conditions: HepG2 PPRE cis-element reporter, Attagene transcription factor profiling; actives raise or lower the signal
# Method in brief: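 Measured endpoint: PPRE-controlled reporter mRNA, detected by RT-PCR and capillary electrophoresis fluorescence, from transiently transfected HepG2 cells 24 h after dosing. Curves fitted in both directions using DMSO baseline.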
smiles,measurement,setting,value
CC[C@]12CCCN3CCc4c(n(c5ccccc45)[C@@](O)(C(=O)OC)C1)[C@@H]32,outcome,[1],inactive
same,outcome,[2],inactive
same,outcome,[3],inactive
same,outcome,[4],inactive
same,outcome,[5],inactive
same,AC50,[6],159 µM (active)
same,outcome,[7],inactive
same,outcome,[8],inactive
same,AC50,[9],7.96 µM (active)
same,outcome,[10],inactive
same,outcome,[11],inactive
same,outcome,[12],inactive
same,outcome,[13],inactive
same,outcome,[14],inactive
same,outcome,[15],inactive
CC(C)(CO)[N+](=O)[O-],outcome,[1],inactive
same,outcome,[2],inactive
same,outcome,[4],inactive
same,outcome,[16],inactive
same,outcome,[5],inactive
same,outcome,[6],inactive
same,outcome,[7],inactive
same,outcome,[17],inactive
same,outcome,[8],inactive
same,outcome,[9],inactive
same,outcome,[18],inactive
same,outcome,[10],inactive
same,outcome,[11],inactive
same,outcome,[12],inactive
same,outcome,[13],inactive
same,outcome,[14],inactive
same,outcome,[15],inactive
C[C@]12CC[C@H]3[C@@H](CCC4=CC(=O)CC[C@@]43C)[C@@H]1CC[C@@H]2C(=O)CO,outcome,[1],inactive
same,AC50,[2],100 µM (active)
same,outcome,[4],inactive
same,AC50,[6],60.1 µM (active)
same,AC50,[7],100 µM (active)
same,AC50,[17],3.31 µM (active)
same,AC50,[8],100 µM (active)
same,AC50,[9],1.7 µM (active)
same,outcome,[18],inactive
same,outcome,[11],inactive
same,outcome,[13],inactive
same,AC50,[14],61 µM (active)
same,AC50,[15],100 µM (active)
O=C(O)CN(CCN(CC(=O)O)CC(=O)O)CCN(CC(=O)O)CC(=O)O,outcome,[1],inactive
same,outcome,[2],inactive
same,outcome,[3],inactive
same,outcome,[4],inactive
same,outcome,[5],inactive
same,outcome,[7],inactive
same,outcome,[17],inactive
same,outcome,[8],inactive
same,outcome,[9],inactive
same,outcome,[19],inactive
same,outcome,[18],inactive
same,outcome,[10],inactive
same,outcome,[11],inactive
same,outcome,[12],inactive
same,outcome,[13],inactive
same,outcome,[14],inactive
same,outcome,[15],inactive
C[C@H]1C[C@@H]2[C@H]([C@@H](O)C[C@@]3(C)[C@H]2CC[C@]3(O)C(=O)CO)[C@@]2(C)C=CC(=O)C=C12,AC50,[1],151 nM (active)
same,outcome,[2],inactive
same,AC50,[3],131 µM (active)
same,outcome,[4],inactive
same,outcome,[7],inactive
same,outcome,[8],inactive
same,outcome,[19],inactive
same,outcome,[18],inactive
same,outcome,[10],inactive
same,outcome,[11],inactive
same,outcome,[12],inactive
same,outcome,[13],inactive
same,outcome,[14],inactive
same,outcome,[15],inactive
COc1ccc(NC(=O)CC(C)=O)cc1,outcome,[2],inactive
same,outcome,[3],inactive
same,outcome,[4],inactive
same,outcome,[16],inactive
same,outcome,[5],inactive
same,outcome,[6],inactive
same,outcome,[7],inactive
same,outcome,[17],inactive
same,outcome,[8],inactive
same,outcome,[9],inactive
same,outcome,[19],inactive
same,outcome,[18],inactive
same,outcome,[10],inactive
same,outcome,[11],inactive
same,outcome,[12],inactive
same,outcome,[13],inactive
same,outcome,[14],inactive
same,outcome,[15],inactive
CCc1ccc(C=O)cc1,outcome,[1],inactive
same,outcome,[2],inactive
same,outcome,[4],inactive
same,outcome,[16],inactive
same,outcome,[5],inactive
same,outcome,[6],inactive
same,outcome,[7],inactive
same,outcome,[17],inactive
same,outcome,[8],inactive
same,outcome,[9],inactive
same,outcome,[19],inactive
same,outcome,[18],inactive
same,outcome,[10],inactive
same,outcome,[11],inactive
same,outcome,[12],inactive
same,outcome,[13],inactive
same,outcome,[14],inactive
same,outcome,[15],inactive
